# The list is not random: actives were taken first. Their share in the collection is about 3.8%.
# Candida biofilm – clotrimazole potentiators killing Candida biofilms, primary screen, with clotrimazole, Alamar Blue; 85,000 tested, 0.14% active; C. albicans biofilm + clotrimazole; inhibition, % at 6 µM;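 active = inhibition above 20%; inactive = inhibition below 20%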;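 also: preformed 24 hr biofilms exposed to compound for 48 hr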
# ERa coact pot – enhancers of ERα–SRC-1 coactivator binding, primary screen, biochemical, TR-FRET, ERα LBD, low estradiol; 86,000 tested, 1.3% active; AID 639, 2007; TR-FRET ERalpha-LBD/SRC-Cy5 coactivator binding, 2 h; 100 = basal binding, no effect; coactivator binding (% of control), % at 25.6 µM; in the data active = activity above about 200%;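 also: binding measured in presence of low estradiol as agonist stimulus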
# ERb SRC1 inh – inhibitors of ERβ-SRC1 coactivator interaction, primary screen, biochemical, TR-FRET, ERβ LBD, SRC-1 peptide; Estrogen receptor beta (Homo sapiens), Q92731; TR-FRET ER-beta LBD / SRC1-Cy5 peptide binding; receptor agonist-loaded with 1 µM estradiol; inhibition, % at 25.6 µM; 86,000 tested, 1.3% active; AID 633, 2007;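 active = compounds whose percent inhibition of the receptor-coactivator binding signal exceeds about 50% in the single-dose screen, limit read from the data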
# MT1-MMP txn act – MT1-MMP promoter reporter activation – cell-based, luciferase luminescence, primary screen. activation factor at 10 µM. AID 750, 2007. HT1080 MT1-MMP promoter luciferase reporter, overnight; active compounds read high. 86,000 tested, 0.16% active;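 active = activation factor of at least 2 for MT1-MMP transcription at 10 µM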
# Smad3 inh – Smad3/FoxH1 peptide binding inhibitors, primary screen, biochemical, TR-FRET; Mothers against decapentaplegic homolog 3 (Homo sapiens), P84022; inhibition, % at 25 µM; 88,000 tested, 0.29% active; TR-FRET Smad3/Dy647-FoxH1 peptide binding, europium anti-His; AID 630, 2007;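 active = compounds that reduce the energy-transfer binding signal between the protein and its labelled peptide by more than half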
# Target sequence (P84022 whole entry, looked up): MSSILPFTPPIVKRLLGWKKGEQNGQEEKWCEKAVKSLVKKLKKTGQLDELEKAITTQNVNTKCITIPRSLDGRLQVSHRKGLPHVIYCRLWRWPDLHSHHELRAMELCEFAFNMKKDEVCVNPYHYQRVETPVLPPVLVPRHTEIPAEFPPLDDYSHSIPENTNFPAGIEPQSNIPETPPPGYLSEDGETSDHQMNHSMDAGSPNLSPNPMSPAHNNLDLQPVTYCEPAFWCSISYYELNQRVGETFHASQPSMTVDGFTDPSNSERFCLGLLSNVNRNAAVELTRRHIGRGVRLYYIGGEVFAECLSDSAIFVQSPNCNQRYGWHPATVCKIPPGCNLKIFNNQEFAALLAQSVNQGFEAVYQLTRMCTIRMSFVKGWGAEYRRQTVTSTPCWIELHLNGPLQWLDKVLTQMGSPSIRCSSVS
# ERa coact inh – ERα–SRC-1 coactivator interaction inhibitors, primary screen, biochemical, TR-FRET, ERα LBD, estradiol-bound; TR-FRET ER-alpha LBD / SRC-1 peptide; inhibition, % at 25.6 µM; 86,000 tested, 1.7% active; in the data active = inhibition above about 50%
# A number is an active result; – = inactive; · = no result shown; [ ] = dose if it differs, or a comment.
SMILES,Candida biofilm,ERa coact pot,ERb SRC1 inh,MT1-MMP txn act,Smad3 inh,ERa coact inh
CC(=O)N[C@@H]1CONC1=O,·,·,·,·,–,·
CCC(C)(C)n1nnnc1C(c1cc2ccc(OC)cc2[nH]c1=O)N1CCc2ccccc21 (configuration not stated),–,256.2,–,–,–,–
N#Cc1c(N)sc(=S)c2c1CCCCC2,–,–,57[fluorescence artefact?],–,–,–
CCOc1ccc(S(=O)(=O)N2CCN(C(=O)c3sccc3C)CC2)cc1,–,–,–,–,–,–
O=C(O)C1CCCCC1C(=O)NCc1ccccc1 (configuration not stated),–,–,–,2,–,–
CCSc1nnc(Cc2cc(=O)[nH]c(=O)[nH]2)n1-c1cc(C)ccc1C,–,–,70.1,–,–,–
Nc1nccc(Nc2ccc(S(N)(=O)=O)cc2)n1,·,·,·,·,–,·
CC(=O)Nc1ccc(-c2nnc(SCC(=O)n3c4c(c5ccccc53)CCCC4)n2C)cc1,–,256,–,–,–,–
O=C(CSc1nc2c([nH]c3ccccc32)c(=O)n1-c1cccc(Cl)c1)N1CCOCC1,–,–,73[fluorescence artefact?],–,–,91[fluorescence artefact?]
Cc1ccc(-n2ncc3c(=O)[nH]c(SCC(=O)N4CCC(C)CC4)nc32)cc1C,–,345.6[fluorescence artefact?],–,–,–,–
C[C@]1(c2ccccc2)O[C@@H]2C[C@H]3[C@@H]4CCC5=CC(=O)C=C[C@@]5(C)[C@@]4(F)[C@H](O)C[C@]3(C)[C@]2(C(=O)CO)O1,·,·,·,·,–,·
COc1ccc(OC)c(S(=O)(=O)N2CCCc3ccccc32)c1,–,–,–,–,–,–
Nc1ccc(N2CCN(C(=O)c3ccco3)CC2)cc1,–,–,55[fluorescence artefact?],–,–,85[fluorescence artefact?]
CSc1nc(C)cc(OCCNS(=O)(=O)c2ccc(C)cc2)n1,–,–,–,–,–,–
O=C(NCCCN1CCOCC1)c1cc2c(=O)[nH]c3ccccc3c2s1,–,224,–,–,–,–
CCOC(=O)CSc1nc(N)c(C#N)c(-c2ccc(OCC)cc2)c1C#N,–,–,–,–,–,–
COC(=O)c1[nH]c2ccc(C)cc2c1NC(=O)CN1CCCc2ccccc21,–,–,54,–,–,77[fluorescence artefact?]
Cc1sc(NC(=O)c2ccco2)c(C(c2cccnc2)N2CCCC2)c1C (configuration not stated),–,–,–,–,–,–
CCOC(=O)Cc1csc(NC(=O)CC)n1,–,–,–,–,–,–
COc1cccc(-c2nc(NCc3ccco3)c3ccccc3n2)c1O,–,–,–,–,–,–
C[C@@]1(CO)[C@H](O)CC[C@]2(C)[C@@H]1CC[C@H]1C[C@H]3C[C@]12CC[C@@]3(O)COC(=O)CN,·,·,·,·,–,·
Cc1ccc(CSc2nnc(-c3ccncc3)n2CC2CCCO2)cc1 (configuration not stated),–,–,–,–,–,–
CN(C1CCCCC1)S(=O)(=O)c1ccc(NC(=O)C2CCCCC2)cc1,–,–,–,–,–,–
COc1cc(C2c3c(oc4ccccc4c3=O)C(=O)N2Cc2ccco2)ccc1O (configuration not stated),–,–,–,–,–,–
Cc1cccc2nc(=S)n(C(=O)c3ccco3)n12,–,–,–,2.1,–,–
SMILES,Candida biofilm,ERa coact pot,ERb SRC1 inh,MT1-MMP txn act,Smad3 inh,ERa coact inh
O[C@H](C[C@@H]1CCCCN1)c1ccc2c(c1)oc1ccccc12,·,·,·,·,–,·
O=C1Nc2cc3c(cc2Sc2ccccc21)OCCO3,–,234[fluorescence artefact?],–,–,–,–
c1ccc(Cn2nnnc2CN2CCN(Cc3ccc4c(c3)OCO4)CC2)cc1,–,209,–,–,–,–
CCOc1ccc(-c2nnc3sc(-c4ccccc4OC)nn23)cc1,–,941[fluorescence artefact?],–,–,–,–
Cc1sc2nc(SCC(=O)Nc3c(C)n(C)n(-c4ccccc4)c3=O)n(C)c(=O)c2c1C,–,–,62[fluorescence artefact?],–,–,70[fluorescence artefact?]
COc1ccc(C(=O)c2c(C(F)(F)F)oc3c2C(=O)c2ccccc2C3=O)cc1,–,–,68,–,–,–
CCc1c(C#N)c(N)nc(SCC(=O)OCc2ccccc2)c1C#N,–,207[fluorescence artefact?],–,–,–,–
Cc1cc(O)ccc1Nc1nc(-c2sc(N)nc2C)cs1,–,–,–,–,–,–
COC(=O)c1ccc(Cn2cnc3c(sc4nc(N5CCOCC5)c5c(c43)CCCC5)c2=O)o1,–,203,–,–,–,–
CCC(=O)Nc1cc(NC(=O)CSc2ncc(-c3ccc(F)cc3)n2Cc2ccco2)ccc1C,–,–,–,2.1,–,–
CCc1nc(Nc2ccc(N3CCN(C(C)=O)CC3)cc2)c2oc3ccccc3c2n1,–,–,60.6[fluorescence artefact?],–,–,–
O=C(Nc1ccccc1)c1ccc2nc(-c3ccco3)c(-c3ccco3)nc2c1,–,–,88[fluorescence artefact?],–,–,90[fluorescence artefact?]
O=C(Nc1cccc(Cl)c1Cl)C1CCN(c2ncccn2)CC1,–,206,–,–,–,–
O=C(O)/C=C/C(=O)Nc1ccccn1,·,·,·,·,–,·
COc1cccc(-n2nnc3c(=O)n(Cc4ccc(Br)cc4)cnc32)c1,–,354[fluorescence artefact?],–,–,–,52[fluorescence artefact?]
CCOC(=O)CSc1nnc(Cc2cc(=O)[nH]c(=O)[nH]2)n1-c1ccc(Cl)cc1,–,–,96.3[fluorescence artefact?],–,–,–
COc1cccc(C(=O)Nc2cccc(-c3nnc(-c4ccco4)o3)c2)c1,–,–,–,–,–,–
CC1(C)CC(=O)c2sc(N3CCCCC3)nc2C1,–,–,–,–,–,–
O=C(O)c1ccc([N+]2=Cn3c(nc4ccccc43)C2)cc1,·,·,·,·,–,·
COc1ccc(CC(=O)Nc2ccc(-c3noc(-c4ccc(Cl)cc4)n3)cc2)cc1,–,–,–,–,–,66
Cn1cnnc1SCC(=O)Nc1sccc1C#N,–,–,–,–,–,–
CC(=O)N1CCN(c2ccc(Nc3ncnc4c3oc3ccccc34)cc2)CC1,–,–,60.8[fluorescence artefact?],–,–,56.2[fluorescence artefact?]
N#Cc1c(N)nc(SCc2ccncc2)c(C#N)c1-c1cccs1,–,267[fluorescence artefact?],–,–,–,–
Cc1nn(Cc2ccccc2)c(C)c1NC(=O)CSc1nnc(-c2cc(Cl)ccc2O)n1C,·,–,–,–,–,53
N=C(N)C(N=Nc1ccccc1)C(=N)N (configuration not stated),·,·,·,·,–,·
SMILES,Candida biofilm,ERa coact pot,ERb SRC1 inh,MT1-MMP txn act,Smad3 inh,ERa coact inh
CN1CCc2nc(N)nc(-c3nc(N)nc4c3CN(C)CC4)c2C1,·,·,·,·,–,·
C[n+]1cccc(/C=C/c2ccc3cccc(O)c3n2)c1,·,·,·,·,–,·
CC(C)(C)C(=O)CNS(=O)(=O)c1ccc(S(=O)(=O)NC2CCCC2)cc1,–,284[fluorescence artefact?],–,–,–,–
CC1CCCCN1CC(=O)Nc1sc2c(c1C#N)CCC2 (configuration not stated),–,–,52.7,–,–,–
Cc1oc2c(cc(NS(=O)(=O)c3ccc4c5c(cccc35)C(=O)N4)c3ccccc32)c1C(=O)OC(C)C,–,–,56.8,–,–,92.6[fluorescence artefact?]
COc1ccc2nc(NC(=O)c3cnccn3)sc2c1,–,–,–,–,–,75.1[fluorescence artefact?]

# Assay outcomes from PubChem.
